Here are results for one sequence from PMC7862700, “An all-to-all approach to the identification of sequence-specific readers for epigenetic DNA modifications on cytosine”.

Common to all, as to assay: DAPPL (digital affinity profiling via proximity ligation, sequencing); 10 mM Tris-HCl pH 7.5, 50 mM NaCl, 1 mM DTT, 4% glycerol, room temperature, 30 min; GST-TFs on glutathione beads, 16-mer random dsDNA library, 0.1% formaldehyde crosslink after washing; high values mean tight binding
Experiment [1] deals with T1, FEV (Homo sapiens, UniProt Q99581 1-238).
T1 sequence: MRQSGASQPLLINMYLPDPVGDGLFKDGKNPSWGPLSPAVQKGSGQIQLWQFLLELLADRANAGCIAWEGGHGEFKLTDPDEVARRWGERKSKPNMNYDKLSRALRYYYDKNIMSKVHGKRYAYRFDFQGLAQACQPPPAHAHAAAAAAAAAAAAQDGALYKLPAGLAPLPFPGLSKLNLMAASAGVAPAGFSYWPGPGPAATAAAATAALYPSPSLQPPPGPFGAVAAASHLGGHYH
Particulars: protein: recombinant; tags: N-terminal GST; dsDNA, one strand shown. Put shortly:
(§1)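 Pools were built from human transcription factors expressed in yeast as GST fusions, captured on glutathione beads and DNA-barcoded, along with a tag-only sample. Incubation with 200 nmole of a 16-mer random double-stranded DNA library lasted 30 min at room temperature in Tris/NaCl/DTT/glycerol buffer, and was followed by washing, 0.1% formaldehyde crosslinking, proximity ligation, PCR amplification and Illumina NextSeq500 sequencing. Binding signal is the quotient of each hexamer's read frequency for a factor and its frequency for the tag-only sample.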

For experiment [2], the target named is ETV5 (Homo sapiens, UniProt P41161 1-510). Particulars: protein: recombinant; tags: N-terminal GST; dsDNA, one strand shown. Put shortly:
as §1

Experiment [3] addresses HSF1 (Homo sapiens, UniProt Q00613 1-529). The note with it: protein: recombinant; tags: N-terminal GST; chain copies: 3; dsDNA, one strand shown. The method in brief:
as §1

The target of experiment [4] is T2, SPIC (Homo sapiens, UniProt Q8N5J4 1-248).
T2 sequence: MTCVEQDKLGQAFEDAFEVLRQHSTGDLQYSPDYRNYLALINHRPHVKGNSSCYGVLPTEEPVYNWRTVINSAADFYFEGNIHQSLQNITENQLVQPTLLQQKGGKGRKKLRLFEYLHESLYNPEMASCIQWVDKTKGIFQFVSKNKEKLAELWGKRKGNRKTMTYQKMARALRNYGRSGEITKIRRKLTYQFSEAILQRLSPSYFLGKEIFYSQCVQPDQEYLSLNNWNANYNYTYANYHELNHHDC
Particulars: protein: recombinant; tags: N-terminal GST; dsDNA, one strand shown. The method in brief:
as §1

The target of experiment [5] is ELF4 (Homo sapiens, UniProt Q99607 1-663). Particulars: protein: recombinant; tags: N-terminal GST; dsDNA, one strand shown. Put shortly:
as §1

In experiment [6] the target is T3, ELK4 (Homo sapiens, UniProt P28324-2 1-405).
T3 sequence: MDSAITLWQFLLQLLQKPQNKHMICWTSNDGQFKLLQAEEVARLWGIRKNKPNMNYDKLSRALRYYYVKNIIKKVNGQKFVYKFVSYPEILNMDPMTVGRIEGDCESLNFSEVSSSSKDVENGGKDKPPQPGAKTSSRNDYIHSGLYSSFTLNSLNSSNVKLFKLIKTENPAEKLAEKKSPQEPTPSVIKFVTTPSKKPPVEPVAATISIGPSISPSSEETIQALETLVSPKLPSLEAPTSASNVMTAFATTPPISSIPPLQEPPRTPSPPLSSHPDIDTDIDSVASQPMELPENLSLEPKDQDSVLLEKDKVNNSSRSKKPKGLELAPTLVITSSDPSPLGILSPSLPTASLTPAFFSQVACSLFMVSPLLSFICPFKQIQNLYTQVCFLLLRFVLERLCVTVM
Particulars: protein: recombinant; tags: N-terminal GST; dsDNA, one strand shown. The method in brief: as §1

Experiment [7] has as its target T4, ETV2 (Homo sapiens, UniProt O00321 1-342).
T4 sequence: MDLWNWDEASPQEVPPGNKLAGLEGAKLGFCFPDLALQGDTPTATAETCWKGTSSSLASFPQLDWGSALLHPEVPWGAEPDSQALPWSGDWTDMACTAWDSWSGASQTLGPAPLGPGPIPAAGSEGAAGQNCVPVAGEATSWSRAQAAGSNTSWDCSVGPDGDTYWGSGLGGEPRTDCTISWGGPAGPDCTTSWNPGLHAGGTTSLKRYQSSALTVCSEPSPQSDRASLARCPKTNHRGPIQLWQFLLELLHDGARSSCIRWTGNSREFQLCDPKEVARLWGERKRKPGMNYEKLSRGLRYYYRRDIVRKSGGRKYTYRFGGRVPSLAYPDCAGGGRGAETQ
Particulars: protein: recombinant; tags: N-terminal GST; dsDNA, one strand shown. The method in brief: as §1

Experiment [8] has as its target T5, ELF3 (Homo sapiens, UniProt P78545 1-371).
T5 sequence: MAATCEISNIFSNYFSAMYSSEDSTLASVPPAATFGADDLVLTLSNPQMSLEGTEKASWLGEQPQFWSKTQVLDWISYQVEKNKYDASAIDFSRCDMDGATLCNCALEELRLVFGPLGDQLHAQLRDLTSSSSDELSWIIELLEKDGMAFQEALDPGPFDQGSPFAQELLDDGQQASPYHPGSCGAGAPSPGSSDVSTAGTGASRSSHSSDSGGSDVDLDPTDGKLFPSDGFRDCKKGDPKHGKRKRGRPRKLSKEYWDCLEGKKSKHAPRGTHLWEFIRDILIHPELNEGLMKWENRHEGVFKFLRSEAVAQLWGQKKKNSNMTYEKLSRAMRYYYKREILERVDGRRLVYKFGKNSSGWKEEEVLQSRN
The note with it: protein: recombinant; tags: N-terminal GST; dsDNA, one strand shown. The method in brief:
as §1

For experiment [9], the target named is CRX (Homo sapiens, UniProt O43186 1-299). Particulars: protein: recombinant; tags: N-terminal GST; dsDNA, one strand shown. The method in brief:
as §1

For experiment [10], the target named is ETV1 (Homo sapiens, UniProt P50549 1-477). The note with it: protein: recombinant; tags: N-terminal GST; dsDNA, one strand shown. Put shortly: as §1
Chain of ETV1 (P50549 whole entry): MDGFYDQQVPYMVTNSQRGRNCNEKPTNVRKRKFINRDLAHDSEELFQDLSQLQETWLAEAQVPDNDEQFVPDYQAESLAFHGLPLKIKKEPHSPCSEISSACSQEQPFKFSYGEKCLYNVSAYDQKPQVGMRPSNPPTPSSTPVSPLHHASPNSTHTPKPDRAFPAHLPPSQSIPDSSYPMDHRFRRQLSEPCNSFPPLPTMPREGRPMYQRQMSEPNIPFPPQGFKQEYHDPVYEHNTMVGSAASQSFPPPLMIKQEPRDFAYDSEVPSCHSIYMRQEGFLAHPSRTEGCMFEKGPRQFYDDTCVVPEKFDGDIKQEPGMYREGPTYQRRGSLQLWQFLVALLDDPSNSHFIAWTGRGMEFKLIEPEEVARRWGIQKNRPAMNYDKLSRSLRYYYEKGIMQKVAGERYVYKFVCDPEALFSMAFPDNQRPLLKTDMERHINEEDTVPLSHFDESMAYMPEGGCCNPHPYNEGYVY
Experiment [11] addresses T6, ERF (Homo sapiens, UniProt P50548 1-548).
T6 sequence: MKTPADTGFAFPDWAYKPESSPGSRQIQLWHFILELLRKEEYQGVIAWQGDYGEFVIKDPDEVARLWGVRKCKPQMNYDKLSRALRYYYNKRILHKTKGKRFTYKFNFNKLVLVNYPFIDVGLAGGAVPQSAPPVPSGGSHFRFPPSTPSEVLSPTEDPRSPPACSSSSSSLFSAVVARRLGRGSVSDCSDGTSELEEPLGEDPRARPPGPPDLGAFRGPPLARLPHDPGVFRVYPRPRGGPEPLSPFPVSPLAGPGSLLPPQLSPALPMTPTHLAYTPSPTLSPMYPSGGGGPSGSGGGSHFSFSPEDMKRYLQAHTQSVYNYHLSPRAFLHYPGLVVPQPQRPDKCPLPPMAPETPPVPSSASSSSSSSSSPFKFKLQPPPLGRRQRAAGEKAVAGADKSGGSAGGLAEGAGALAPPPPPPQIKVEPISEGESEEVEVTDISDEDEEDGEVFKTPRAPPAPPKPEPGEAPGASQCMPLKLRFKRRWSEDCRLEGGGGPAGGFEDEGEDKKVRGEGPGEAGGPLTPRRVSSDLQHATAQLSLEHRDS
Particulars: protein: recombinant; tags: N-terminal GST; dsDNA, one strand shown. Put shortly: as §1

The target in experiment [12] is T7, ETV3L (Homo sapiens, UniProt Q6ZN32 1-361).
T7 sequence: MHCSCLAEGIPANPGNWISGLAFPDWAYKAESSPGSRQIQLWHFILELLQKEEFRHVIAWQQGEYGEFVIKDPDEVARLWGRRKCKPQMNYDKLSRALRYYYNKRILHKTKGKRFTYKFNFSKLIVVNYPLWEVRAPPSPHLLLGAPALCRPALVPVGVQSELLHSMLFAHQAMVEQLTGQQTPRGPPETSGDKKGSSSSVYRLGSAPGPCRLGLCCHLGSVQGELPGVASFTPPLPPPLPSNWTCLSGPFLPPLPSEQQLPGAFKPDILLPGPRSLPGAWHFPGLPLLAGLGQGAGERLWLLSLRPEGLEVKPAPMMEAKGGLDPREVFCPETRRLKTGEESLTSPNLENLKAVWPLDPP
Particulars: protein: recombinant; tags: N-terminal GST; dsDNA, one strand shown. Put shortly: as §1

Experiment [13] has as its target T8, ETS2 (Homo sapiens, UniProt P15036 1-469).
T8 sequence: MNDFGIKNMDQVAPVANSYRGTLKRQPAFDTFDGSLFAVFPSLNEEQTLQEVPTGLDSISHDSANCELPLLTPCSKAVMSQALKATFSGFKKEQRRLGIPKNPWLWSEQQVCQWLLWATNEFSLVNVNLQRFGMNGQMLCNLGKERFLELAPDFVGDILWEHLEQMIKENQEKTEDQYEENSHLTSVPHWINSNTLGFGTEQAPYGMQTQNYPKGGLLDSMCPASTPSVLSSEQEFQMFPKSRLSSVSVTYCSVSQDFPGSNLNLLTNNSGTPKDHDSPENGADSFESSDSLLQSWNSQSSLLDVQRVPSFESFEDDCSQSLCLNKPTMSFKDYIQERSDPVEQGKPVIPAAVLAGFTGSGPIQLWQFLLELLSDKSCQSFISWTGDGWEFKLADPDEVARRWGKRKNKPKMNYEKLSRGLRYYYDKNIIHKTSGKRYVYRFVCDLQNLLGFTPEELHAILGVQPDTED
Particulars: protein: recombinant; tags: N-terminal GST; dsDNA, one strand shown. The method in brief:
as §1

For experiment [14], the target named is T9, SPDEF (Homo sapiens, UniProt O95238 1-335).
T9 sequence: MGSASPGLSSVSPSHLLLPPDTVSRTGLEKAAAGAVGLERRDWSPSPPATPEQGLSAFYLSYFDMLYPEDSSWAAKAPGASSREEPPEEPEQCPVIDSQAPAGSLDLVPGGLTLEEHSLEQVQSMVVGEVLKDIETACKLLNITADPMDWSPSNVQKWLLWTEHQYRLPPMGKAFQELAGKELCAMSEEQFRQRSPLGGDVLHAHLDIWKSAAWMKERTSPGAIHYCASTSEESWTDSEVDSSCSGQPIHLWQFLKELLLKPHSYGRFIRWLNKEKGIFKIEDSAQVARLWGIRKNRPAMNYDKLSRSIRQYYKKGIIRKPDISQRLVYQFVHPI
Particulars: protein: recombinant; tags: N-terminal GST; dsDNA, one strand shown. The method in brief: as §1

Experiment [15] deals with T10, ETV7 (Homo sapiens, UniProt Q9Y603 1-341).
T10 sequence: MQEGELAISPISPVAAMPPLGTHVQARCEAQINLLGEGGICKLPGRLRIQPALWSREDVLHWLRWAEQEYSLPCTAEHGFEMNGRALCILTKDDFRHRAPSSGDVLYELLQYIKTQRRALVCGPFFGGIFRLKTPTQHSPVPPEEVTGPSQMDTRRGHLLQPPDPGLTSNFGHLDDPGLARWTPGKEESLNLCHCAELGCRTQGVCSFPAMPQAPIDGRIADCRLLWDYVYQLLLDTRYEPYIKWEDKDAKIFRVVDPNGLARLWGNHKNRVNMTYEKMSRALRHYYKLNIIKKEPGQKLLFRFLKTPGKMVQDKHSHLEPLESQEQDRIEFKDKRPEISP
The note with it: protein: recombinant; tags: N-terminal GST; dsDNA, one strand shown. The method in brief: as §1

The target in experiment [16] is T11, ELF5 (Homo sapiens, UniProt Q9UKW6-2 1-255).
T11 sequence: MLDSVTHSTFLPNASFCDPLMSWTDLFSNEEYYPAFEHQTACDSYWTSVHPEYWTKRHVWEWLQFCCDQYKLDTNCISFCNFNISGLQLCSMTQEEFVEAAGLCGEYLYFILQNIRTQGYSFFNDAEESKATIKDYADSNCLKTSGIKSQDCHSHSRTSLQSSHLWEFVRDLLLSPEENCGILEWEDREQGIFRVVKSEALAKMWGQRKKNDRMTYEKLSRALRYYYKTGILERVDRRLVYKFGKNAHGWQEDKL
The note with it: protein: recombinant; tags: N-terminal GST; dsDNA, one strand shown. Put shortly: as §1

Experiment [17] has as its target T12, ETV3 (Homo sapiens, UniProt P41162-2 1-143).
T12 sequence: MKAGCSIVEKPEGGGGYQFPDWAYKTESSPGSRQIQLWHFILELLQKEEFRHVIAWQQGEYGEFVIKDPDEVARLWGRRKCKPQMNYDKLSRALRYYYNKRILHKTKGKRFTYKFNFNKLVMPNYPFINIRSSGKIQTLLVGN
Particulars: protein: recombinant; tags: N-terminal GST; dsDNA, one strand shown. The method in brief:
as §1

Experiment [18] deals with ETV6 (Homo sapiens, UniProt P41212 1-452). Particulars: protein: recombinant; tags: N-terminal GST; dsDNA, one strand shown. The method in brief:
as §1

Chain of ETV6 (P41212 whole entry): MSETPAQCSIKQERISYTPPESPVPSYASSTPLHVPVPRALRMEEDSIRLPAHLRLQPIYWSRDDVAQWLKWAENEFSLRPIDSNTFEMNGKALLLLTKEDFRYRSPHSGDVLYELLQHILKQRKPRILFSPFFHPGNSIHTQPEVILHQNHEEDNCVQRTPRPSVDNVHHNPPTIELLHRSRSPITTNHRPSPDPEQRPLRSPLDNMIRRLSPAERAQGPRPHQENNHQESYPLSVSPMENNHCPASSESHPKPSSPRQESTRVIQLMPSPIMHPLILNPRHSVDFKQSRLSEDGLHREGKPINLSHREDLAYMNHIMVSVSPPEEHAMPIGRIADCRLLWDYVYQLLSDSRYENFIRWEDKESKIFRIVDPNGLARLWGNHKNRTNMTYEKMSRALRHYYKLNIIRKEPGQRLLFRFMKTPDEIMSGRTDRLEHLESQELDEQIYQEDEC
Chain of CRX (O43186 whole entry): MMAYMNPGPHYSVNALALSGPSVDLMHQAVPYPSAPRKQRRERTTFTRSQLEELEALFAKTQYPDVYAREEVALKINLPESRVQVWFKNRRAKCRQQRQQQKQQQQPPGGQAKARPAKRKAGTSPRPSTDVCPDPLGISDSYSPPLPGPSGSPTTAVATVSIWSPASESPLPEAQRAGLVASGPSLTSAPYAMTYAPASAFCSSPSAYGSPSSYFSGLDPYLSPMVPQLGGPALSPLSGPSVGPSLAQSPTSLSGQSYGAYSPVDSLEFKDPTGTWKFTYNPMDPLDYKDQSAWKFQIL
Chain of ETV5 (P41161 whole entry): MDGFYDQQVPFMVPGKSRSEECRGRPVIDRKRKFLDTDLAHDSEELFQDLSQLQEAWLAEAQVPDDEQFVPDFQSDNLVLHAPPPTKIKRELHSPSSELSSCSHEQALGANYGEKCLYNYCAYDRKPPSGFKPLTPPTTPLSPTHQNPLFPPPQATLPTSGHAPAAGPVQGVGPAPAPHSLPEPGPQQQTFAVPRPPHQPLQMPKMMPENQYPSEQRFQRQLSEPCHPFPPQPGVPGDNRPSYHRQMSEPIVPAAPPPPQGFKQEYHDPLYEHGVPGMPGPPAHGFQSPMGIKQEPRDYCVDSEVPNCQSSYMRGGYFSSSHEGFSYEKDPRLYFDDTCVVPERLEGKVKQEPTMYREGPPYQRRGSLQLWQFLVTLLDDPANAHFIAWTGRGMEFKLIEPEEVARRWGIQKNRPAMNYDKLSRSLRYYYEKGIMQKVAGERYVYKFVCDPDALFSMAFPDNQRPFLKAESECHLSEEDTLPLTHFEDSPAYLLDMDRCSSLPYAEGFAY
Chain of ELF4 (Q99607 whole entry): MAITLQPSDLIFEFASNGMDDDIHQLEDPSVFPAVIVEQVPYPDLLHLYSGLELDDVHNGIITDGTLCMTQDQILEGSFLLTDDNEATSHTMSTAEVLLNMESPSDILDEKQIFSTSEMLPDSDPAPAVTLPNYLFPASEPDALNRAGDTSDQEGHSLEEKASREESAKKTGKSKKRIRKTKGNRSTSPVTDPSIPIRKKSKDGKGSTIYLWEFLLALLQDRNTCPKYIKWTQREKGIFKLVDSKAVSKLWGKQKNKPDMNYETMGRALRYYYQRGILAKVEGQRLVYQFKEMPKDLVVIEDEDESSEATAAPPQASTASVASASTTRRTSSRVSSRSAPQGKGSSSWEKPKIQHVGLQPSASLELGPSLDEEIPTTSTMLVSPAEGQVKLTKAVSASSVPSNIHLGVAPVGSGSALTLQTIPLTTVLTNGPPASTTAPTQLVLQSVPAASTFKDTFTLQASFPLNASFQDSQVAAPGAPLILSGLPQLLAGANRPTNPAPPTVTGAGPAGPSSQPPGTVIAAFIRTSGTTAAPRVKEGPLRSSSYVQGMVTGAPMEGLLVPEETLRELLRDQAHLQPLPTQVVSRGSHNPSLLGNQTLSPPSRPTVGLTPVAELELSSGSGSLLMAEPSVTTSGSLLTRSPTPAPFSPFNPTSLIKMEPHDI
Chain of HSF1 (Q00613 whole entry): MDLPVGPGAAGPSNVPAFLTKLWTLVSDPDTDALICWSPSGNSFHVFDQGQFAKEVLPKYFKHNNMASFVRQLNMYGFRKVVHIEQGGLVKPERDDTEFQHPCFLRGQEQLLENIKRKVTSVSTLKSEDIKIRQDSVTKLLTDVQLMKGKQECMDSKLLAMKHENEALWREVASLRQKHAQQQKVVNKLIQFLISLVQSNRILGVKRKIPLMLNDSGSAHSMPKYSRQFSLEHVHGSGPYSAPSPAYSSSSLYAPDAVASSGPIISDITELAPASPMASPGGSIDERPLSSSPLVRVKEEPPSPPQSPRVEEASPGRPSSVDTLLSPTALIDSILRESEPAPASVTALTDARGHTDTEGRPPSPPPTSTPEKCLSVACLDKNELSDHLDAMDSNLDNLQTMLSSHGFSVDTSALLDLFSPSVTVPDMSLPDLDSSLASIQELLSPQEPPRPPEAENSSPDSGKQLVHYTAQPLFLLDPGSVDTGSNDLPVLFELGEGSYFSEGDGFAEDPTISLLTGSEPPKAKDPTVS

In the case of CTCTTC, the binding signal in [1] was 1.73 fold enrichment (6-mer frequency, TF over GST control); in experiment [2] it was 1.76 fold enrichment (6-mer frequency, TF over GST control); in experiment [3], 1.25 fold enrichment (6-mer frequency, TF over GST control); in experiment [4] it was 1.69 fold enrichment (6-mer frequency, TF over GST control); in [5] it was 1.68 fold enrichment (6-mer frequency, TF over GST control); in [6] it was 1.66 fold enrichment (6-mer frequency, TF over GST control). The binding signal was 1.71 fold enrichment (6-mer frequency, TF over GST control) in experiment [7]; 1.67 fold enrichment (6-mer frequency, TF over GST control) in experiment [8]; 1.21 fold enrichment (6-mer frequency, TF over GST control) in experiment [9]; 1.71 fold enrichment (6-mer frequency, TF over GST control) in [10]; 1.62 fold enrichment (6-mer frequency, TF over GST control) in experiment [11]; 1.89 fold enrichment (6-mer frequency, TF over GST control) in experiment [12]. Besides, the binding signal in [13] is 1.65 fold enrichment (6-mer frequency, TF over GST control); in experiment [14], 1.59 fold enrichment (6-mer frequency, TF over GST control); in experiment [15], 1.56 fold enrichment (6-mer frequency, TF over GST control); in [16] it was 2.07 fold enrichment (6-mer frequency, TF over GST control); in experiment [17] it was 1.75 fold enrichment (6-mer frequency, TF over GST control); in experiment [18] it was 1.84 fold enrichment (6-mer frequency, TF over GST control).
